Assay outcomes as filed in PubChem.
GAA850 FXN act = activators of GAA850 frataxin (FXN) promoter; activation, % at 6 µM; HEK293 lucGAA850 FXN promoter luciferase reporter, 24 h; percent of 10 µM SAHA response; 360,000 tested, 0.56% active;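 active = activation above the average of all compounds screened plus 3 SD, cutoff fixed separately per campaign, cut at about 7.5% in these data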;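 also: 0% = DMSO wells and 100% = 10 µM SAHA wells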
FAS TE block = blocks the thioesterase domain of human fatty acid synthase | P49327 | recombinant FAS-TE, OMFH fluorogenic substrate, fluorescence endpoint | 360,000 tested, 0.67% active | inhibition, % at 15 µM | AID 602261;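 active = compounds whose normalised, plate-corrected inhibition of enzyme fluorescence in the single-dose primary screen is 50% or more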;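 also: 0% = DMSO with enzyme and 100% = substrate without enzyme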
Target sequence (P49327 whole entry, looked up, the tested form may be a part): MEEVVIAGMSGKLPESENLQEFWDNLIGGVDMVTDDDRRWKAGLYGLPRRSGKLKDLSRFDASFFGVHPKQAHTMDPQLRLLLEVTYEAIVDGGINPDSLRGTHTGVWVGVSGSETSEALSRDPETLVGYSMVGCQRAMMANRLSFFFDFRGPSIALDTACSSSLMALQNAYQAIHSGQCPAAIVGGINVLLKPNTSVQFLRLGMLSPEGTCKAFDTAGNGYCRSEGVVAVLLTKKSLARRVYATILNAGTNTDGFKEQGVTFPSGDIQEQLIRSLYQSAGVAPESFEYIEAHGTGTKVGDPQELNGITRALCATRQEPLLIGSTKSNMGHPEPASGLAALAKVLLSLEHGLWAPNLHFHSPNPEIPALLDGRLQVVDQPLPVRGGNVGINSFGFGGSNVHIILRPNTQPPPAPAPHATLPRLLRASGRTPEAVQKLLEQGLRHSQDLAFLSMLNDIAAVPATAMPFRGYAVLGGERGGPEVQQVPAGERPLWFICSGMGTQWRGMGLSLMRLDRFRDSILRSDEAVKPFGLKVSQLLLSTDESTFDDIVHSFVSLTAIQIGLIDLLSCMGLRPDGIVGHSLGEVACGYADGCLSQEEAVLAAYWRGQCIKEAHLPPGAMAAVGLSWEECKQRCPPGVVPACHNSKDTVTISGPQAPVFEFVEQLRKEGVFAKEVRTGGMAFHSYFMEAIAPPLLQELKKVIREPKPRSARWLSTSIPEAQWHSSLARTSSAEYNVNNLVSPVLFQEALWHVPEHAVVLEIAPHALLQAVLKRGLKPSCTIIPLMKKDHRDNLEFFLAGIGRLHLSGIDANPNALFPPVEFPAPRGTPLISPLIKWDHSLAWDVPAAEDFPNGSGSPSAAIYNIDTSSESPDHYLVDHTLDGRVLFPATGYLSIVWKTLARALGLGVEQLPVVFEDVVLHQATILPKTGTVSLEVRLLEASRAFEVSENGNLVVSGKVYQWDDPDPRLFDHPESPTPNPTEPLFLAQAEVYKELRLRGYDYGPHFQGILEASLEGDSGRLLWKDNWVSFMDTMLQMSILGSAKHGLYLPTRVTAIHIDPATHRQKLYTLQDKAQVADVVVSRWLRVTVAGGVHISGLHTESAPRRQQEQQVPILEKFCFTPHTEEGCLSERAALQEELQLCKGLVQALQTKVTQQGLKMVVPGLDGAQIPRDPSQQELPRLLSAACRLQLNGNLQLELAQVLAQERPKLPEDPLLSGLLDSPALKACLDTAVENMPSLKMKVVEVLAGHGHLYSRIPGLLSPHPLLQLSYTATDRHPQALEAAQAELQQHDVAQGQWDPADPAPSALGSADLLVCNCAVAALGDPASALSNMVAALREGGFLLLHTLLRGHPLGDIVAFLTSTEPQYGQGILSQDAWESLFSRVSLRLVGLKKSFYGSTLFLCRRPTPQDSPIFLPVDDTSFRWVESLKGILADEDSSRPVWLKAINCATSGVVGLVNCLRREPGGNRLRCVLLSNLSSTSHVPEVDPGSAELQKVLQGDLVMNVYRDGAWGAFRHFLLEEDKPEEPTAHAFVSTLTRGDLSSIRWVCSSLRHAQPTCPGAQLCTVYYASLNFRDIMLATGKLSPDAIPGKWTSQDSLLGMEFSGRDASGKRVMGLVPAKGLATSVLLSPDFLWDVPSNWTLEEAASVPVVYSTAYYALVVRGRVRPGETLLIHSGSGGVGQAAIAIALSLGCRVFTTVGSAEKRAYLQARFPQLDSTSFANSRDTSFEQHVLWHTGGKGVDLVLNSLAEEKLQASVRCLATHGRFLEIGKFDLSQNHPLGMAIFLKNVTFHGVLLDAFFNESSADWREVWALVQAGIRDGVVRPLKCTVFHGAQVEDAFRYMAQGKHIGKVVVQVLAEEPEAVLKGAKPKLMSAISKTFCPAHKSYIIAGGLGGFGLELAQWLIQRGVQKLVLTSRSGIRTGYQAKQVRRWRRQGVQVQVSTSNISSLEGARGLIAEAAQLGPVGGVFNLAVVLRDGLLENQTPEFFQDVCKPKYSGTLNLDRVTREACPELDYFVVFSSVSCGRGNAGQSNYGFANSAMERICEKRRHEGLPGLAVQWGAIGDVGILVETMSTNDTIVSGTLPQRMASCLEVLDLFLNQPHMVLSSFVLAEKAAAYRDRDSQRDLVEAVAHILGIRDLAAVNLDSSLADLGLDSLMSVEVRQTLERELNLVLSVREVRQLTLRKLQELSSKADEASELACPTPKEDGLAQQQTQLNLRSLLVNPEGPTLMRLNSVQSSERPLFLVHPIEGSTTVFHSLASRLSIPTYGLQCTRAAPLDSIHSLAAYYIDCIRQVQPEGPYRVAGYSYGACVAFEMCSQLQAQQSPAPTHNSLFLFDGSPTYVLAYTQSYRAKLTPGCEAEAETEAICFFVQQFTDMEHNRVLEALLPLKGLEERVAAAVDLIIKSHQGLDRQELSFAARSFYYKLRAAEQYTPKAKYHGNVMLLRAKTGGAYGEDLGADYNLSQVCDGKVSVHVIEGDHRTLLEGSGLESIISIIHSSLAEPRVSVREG
SMARCA2 activ = SMARCA2 function activation, primary screen | AID 652017 | activation, % at 9.1 µM | MG213 cells, MMTV-luciferase reporter, dexamethasone, overnight | 370,000 tested, 1% active; in the data active = activation above about 7.8%;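 also: 0% = vehicle wells and 100% = reference activator wells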
proKLK7 act = activators of human kallikrein-7 zymogen | P49862 | purified proKLK7, EDANS-DABCYL substrate fluorescence; 100% is mature enzyme control, 0% vehicle | activation, % at 7 µM | 370,000 tested, 0.9% active;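 active = activation above the mean of all tested compounds plus 3 SD, computed per campaign excluding outliers beyond control limits, cut at about 13% in these data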
SMARCA2 act conf = SMARCA2 activation, confirmation screen. shares compounds with SMARCA2 activ. MG213 cells, MMTV-luciferase with dexamethasone, luminescence, overnight; MG213 cells expressing E1A, Rb sequestered; DMSO wells 0%, reference activator 100%. activation, % at 9.1 µM. 3,500 tested, 30% active. AID 652260;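 active = activation above its plate's cutoff, the mean activation of tested wells plus 3 SD, cut at about 7.9% in these data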
VP16 Luc act = activates GAL4-VP16 luciferase, flagging SMARCA2 activator hits | shares compounds with SMARCA2 activ | HEK293 GAL4-VP16 pG5luc reporter, luciferase luminescence; scaled: DMSO wells 0%, SAHA wells 100% | activation, % at 9.1 µM | 3,500 tested, 41% active | AID 686939;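 active = activation above the solvent-only control well mean plus 3 SD, averaged across control plates, cut at about 5.2% in these data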
Numbers without * were called inactive; / = no result given; ! = not confirmed by another sample. Compounds with a hit are over-represented: about 2.9% of the library has one in this group of screens.

SMILES | GAA850 FXN act | FAS TE block | SMARCA2 activ | proKLK7 act | SMARCA2 act conf | VP16 Luc act
CCOc1ccc(CNC(=O)CN2C(=O)CSc3ccc(S(=O)(=O)N4CCOCC4)cc32)cc1OC | 1 | -2 | 8.8* | 0 | -6 | 0
O=C(C1=C(O)C(=O)N(c2nccs2)C1c1ccccc1)c1cc2ccccc2o1 (stereo unspecified) | 2 | -114 | 14* | 0 | -1 | 3
Cc1oc(/N=C/c2cccc([N+](=O)[O-])c2)c(C#N)c1C | 2 | 1 | -3 | 0 | / | /
O=C(O)c1cccnc1Oc1ccccc1 | 0 | -14 | -1 | 1 | / | /
COc1ccc(CN2CCNC(=O)C2CC(=O)O)cc1OC (stereo unspecified) | 1 | 0 | 12* | 0 | -1 | 0
CC(=O)N1CCC2(CC1)C/C(=N\NC(=S)Nc1ccc(C)cc1)c1cc(O)ccc1O2 | -3 | 6 | 0 | -5 | / | /
COC(=O)c1cnn2c3c(c(C)nc12)CCCC3 | 1 | -6 | 11* | 3 | 7 | 5
CCOc1cccc(CN2CCCC(CCC(=O)NCc3ccccc3F)C2)c1O (stereo unspecified) | 0 | -3 | -3 | -1 | / | /
O=S(=O)(NCCC1=CCCCC1)c1ccc(F)cc1 | 1 | 12 | 1 | 0 | / | /
O=C(NCc1cccnc1)c1cc(C2CCCCN2S(=O)(=O)Cc2ccccc2)on1 (stereo unspecified) | 2 | -4 | -2 | 0 | / | /
Cc1cccc(C)c1NC(=O)COC(=O)CSc1nnc(N)s1 | 2 | -10 | 0 | 0 | / | /
COCCCNC(=O)C[C@H]1C[C@@]2(C(=O)OC)C(=C[C@H](C(C)C)O[C@@H]2C2CC2)N(Cc2ccccc2)C1=O | / | / | -2 | 0 | / | /
COc1cccc(NC(=O)CCC2CCN(C(=O)C3CC=CCC3)CC2)c1 (stereo unspecified) | -2 | 0 | 8.0* | 0 | -3 | 2
Cc1ccc(NC(=S)N/C(=N/S(=O)(=O)c2ccccc2)c2ccccc2)cc1 | 6 | -4 | 9.7*! | -1 | 6 | 5.8*
O=C(NCCCCc1ccccc1)C1CC(c2cccc(F)c2)=NO1 (stereo unspecified) | 1 | 20 | -1 | 0 | / | /
O=C(CCNC(=O)c1ccc([N+](=O)[O-])cc1)Nc1ccc(F)cc1 | -1 | 47 | 2 | 0 | / | /
Cc1noc(/C=C/Nc2ccc(F)cc2F)c1[N+](=O)[O-] | 6 | -17 | 8.0* | 0 | 7 | 10*
COc1ccc(NC(=O)c2ccc3[nH]c(C)c(C)c3c2)cc1 | 1 | 3 | 18* | -1 | 9.5* | 4
N#Cc1c(NC(=O)c2cnn3cccnc23)sc2c1CCCC2 | 2 | -4 | -1 | 0 | / | /
CN(C)C(=O)CCc1nc(-c2ccc(C(C)(C)C)cc2)no1 | 1 | -1 | 11* | 0 | 3 | 5.3*
O=C(NCCCN1CCOCC1)c1cc(-c2ccc(O)cc2)on1 | 2 | -7 | -3 | 0 | / | /
O=C(COc1ncnc2cc([N+](=O)[O-])ccc12)NCCc1ccc(Cl)cc1 | -1 | 29 | -1 | 0 | / | /
N#Cc1ccc(-c2cccnc2)nc1SCc1ccc(Cl)c(Cl)c1 | 4 | 42 | -4 | 0 | / | /
O=c1c2ccccc2nc(-c2ccco2)n1/N=C/c1ccco1 | 1 | -6 | 1 | 1 | / | /
O=C(COc1ccccc1Cl)OCC(=O)N1CCN(S(=O)(=O)c2ccccc2)CC1 | -2 | 3 | 11* | 0 | -2 | 0
SMILES | GAA850 FXN act | FAS TE block | SMARCA2 activ | proKLK7 act | SMARCA2 act conf | VP16 Luc act
CC(C)N(C)CCOC(=O)c1ccccc1Br | -1 | -7 | 5 | 0 | / | /
N#CC1(c2ccc(NC(=O)c3ccccc3F)cc2)CCCC1 | 3 | 9 | 9.5* | 0 | 9.3* | 8.6*
CC1Cc2ccccc2N1S(=O)(=O)c1cccc(C(=O)c2nccn2C)c1 (stereo unspecified) | 1 | 15 | 8.6* | 0 | -2 | -2
CCCCNc1c(-c2cccc(-c3cc(C(C)=O)cs3)c2)nc2cc(C)ccn12 | -2 | 16 | 3 | 1 | / | /
COc1cc(/C=C/c2ccc3c(Br)cc(Br)c(O)c3n2)ccc1O | 1 | 12 | 8.7* | 1 | -16 | 7.9*
O=C(CCS(=O)(=O)c1cccc2nsnc12)N1CC(=O)N(CCc2ccccc2)C(=O)C1 | 0 | -5 | -1 | 0 | / | /
C=CCN1CCc2c(cc(O)c(O)c2Cl)C(c2ccccc2)C1 (stereo unspecified) | 1 | -8 | 9.2* | 1 | 5 | 1
CCC(=O)N1C(Cc2ccccc2)COC1(C)C (stereo unspecified) | 1 | -5 | 8.9* | 0 | -3 | 1
CN(Cc1nc(-c2ccc3c(c2)OCO3)no1)CC1(N2CCOCC2)CCCCC1 | 4 | 19 | 0 | 0 | / | /
Cc1nn(-c2ccccc2)c(Cl)c1/C=N/Nc1ccc(Cl)c(C(=O)O)c1 | 7 | 26 | 8.9* | -1 | 9.4* | 14*
Cc1ccccc1NC(=S)N=Nc1c(O)n(C)c2ccc(S(=O)(=O)N3CCOCC3)cc12 | -2 | 21 | -1 | 0 | / | /
Cc1c(NC(=O)C2CCCO2)cccc1[N+](=O)[O-] (stereo unspecified) | -2 | -7 | 9.5* | 0 | 2 | 0
Cc1c(C)n(CCc2ccccc2)c2ncnc(NCCO)c12 | 4 | -4 | 10* | 0 | 8.4* | 10*
O=C(CCl)NC1CCCc2ccccc21 (stereo unspecified) | -6 | -1 | 9.3* | -1 | -2 | -1
OCC(Cc1ccccc1)Nc1c2ccccc2nc2ccccc12 (stereo unspecified) | -1 | -1 | 9.8* | -2 | 5 | 2
COc1ccc(CN(C)C(=O)c2[nH]c(C)c(C(C)=O)c2C)c(OC)c1OC | -1 | -3 | -4 | 1 | / | /
COc1ccc2nc(N(CCN(C)C)C(=O)c3ccc4ncsc4c3)sc2c1 | 4 | -6 | 10* | 0 | 13* | 9.4*
COc1cc(C2Oc3ccccc3C=C2[N+](=O)[O-])cc(OC)c1OC (stereo unspecified) | -4 | -7 | 21* | 0 | -13 | 3
O=C(CCSCc1ccccc1F)N1CCN(c2ccccn2)CC1 | -1 | 0 | 12* | 0 | 6 | 5.7*
Cc1cc2nc(-c3nnnn3-c3c(C)cccc3C)c(=O)[nH]c2cc1C | / | 0 | 8.0* | -13 | -3 | 1
CCCS(=O)(=O)NC(=O)C1(C)CCCN(C(=O)c2cccc3ccccc23)C1 (stereo unspecified) | 0 | -9 | 5 | -1 | / | /
CC(=O)c1cccc(NC(=O)/C(=C\c2cccnc2)NC(=O)c2ccccc2)c1 | -1 | -5 | 0 | 0 | / | /
O=C(CSc1ncccn1)N(Cc1cccnc1)C(CCc1ccccc1)c1nc2ccccc2[nH]1 (stereo unspecified) | / | -3 | -4 | 0 | / | /
Cc1cccc2cc(C(c3nnnn3Cc3ccccc3)N3CCCc4ccccc43)c(=O)[nH]c12 (stereo unspecified) | 3 | 6 | 0 | 9 | / | /
O=C(NC1CC1)C1CCN(C2CCN(Cc3ccccc3C(F)(F)F)CC2)CC1 | 0 | -6 | -2 | 0 | / | /
